Read-out in experiment [1]: Thrombomodulin, THBD (gene 7056)
Kind of experiment: BSK_CASM3C_Thrombomodulin: BioMAP Diversity Plus: CASM3C Assay for Thrombomodulin Biomarker Activity (AID 2283051).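 Also: thrombomodulin protein level measured by ELISA 24 h after dosing.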 As to conditions: primary human coronary artery smooth muscle cells; actives raise or lower the signal.

Read-out in experiment [2]: Tissue Factor, F3 (gene 2152)
Briefly: BSK_CASM3C_TissueFactor: BioMAP Diversity Plus: CASM3C Assay for Tissue Factor Biomarker Activity (AID 2283052).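 Also: cell surface tissue factor protein level read by ELISA.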 As to conditions: primary human coronary artery smooth muscle cells; actives raise or lower the signal.

Read-out in experiment [3]: Interferon-gamma inducible Protein 10 (IP10), CXCL10 (gene 3627)
Kind of experiment: BSK_hDFCGF_IP10: BioMAP Diversity Plus: hDFCGF Assay for Interferon-gamma inducible Protein 10 (IP10) Biomarker Activity (AID 2283053). As to conditions: primary human foreskin fibroblasts; actives raise or lower the signal. In outline:
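Cells: human dermal foreskin fibroblasts. Exposure: 24 h post-dosing. Detection: IP-10 ELISA, with values expressed against DMSO controls and fitted in both directions.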

Read-out in experiment [4]: Urokinase-type plasminogen activator receptor (uPAR), PLAUR (gene 5329)
Briefly: BSK_CASM3C_uPAR: BioMAP Diversity Plus: CASM3C Assay for Urokinase-type plasminogen activator receptor (uPAR) Biomarker Activity (AID 2283054).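 Also: cell-surface uPAR protein level quantified by ELISA.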 As to conditions: primary human coronary artery smooth muscle cells; actives raise or lower the signal.

Read-out in experiment [5]: Vascular cell adhesion molecule 1 (VCAM1), VCAM1 (gene 7412)
Kind of experiment: BSK_CASM3C_VCAM1: BioMAP Diversity Plus: CASM3C Assay for Vascular cell adhesion molecule 1 (VCAM1) Biomarker Activity (AID 2283055).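 Also: VCAM-1 protein level quantified by ELISA on the cells.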 As to conditions: primary human coronary artery smooth muscle cells; actives raise or lower the signal.

Read-out in experiment [6]: Collagen III, COL3A1 (gene 1281)
Kind of experiment: BSK_hDFCGF_CollagenIII: BioMAP Diversity Plus: hDFCGF Assay for Collagen III Biomarker Activity (AID 2283056). As to conditions: primary human foreskin fibroblasts; actives raise or lower the signal. In outline: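 Human foreskin primary fibroblasts were exposed to test chemicals for 24 h, after which collagen III was quantified by ELISA. Activity was fitted bidirectionally against DMSO as negative control and baseline.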

Read-out in experiment [7]: Epidermal growth factor receptor (EGFR), EGFR (gene 1956)
Briefly: BSK_hDFCGF_EGFR: BioMAP Diversity Plus: hDFCGF Assay for Epidermal growth factor receptor (EGFR) Biomarker Activity (AID 2283057). As to conditions: primary human foreskin fibroblasts; actives raise or lower the signal. The method, boiled down:
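Dosing human primary skin fibroblasts, then measuring surface EGFR by ELISA at 24 h, gives the endpoint; gains and losses relative to DMSO were fitted in both directions.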

Read-out in experiment [8]: Interleukin-8 (IL8), CXCL8 (gene 3576)
Kind of experiment: BSK_hDFCGF_IL8: BioMAP Diversity Plus: hDFCGF Assay for Interleukin-8 (IL8) Biomarker Activity (AID 2283058). As to conditions: primary human foreskin fibroblasts; actives raise or lower the signal. The method, boiled down: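 hDFCGF human dermal fibroblasts; 24 h chemical exposure; IL-8 by ELISA; bidirectional curve fit vs DMSO baseline; gain or loss of signal scored.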

Experiment [9] is described as follows: BSK_hDFCGF_Proliferation: Cell Proliferation Assessment in the BioMAP Diversity Plus: hDFCGF Assay (AID 2283059).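 Also: curves fitted for both rise and fall of signal versus DMSO baseline.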 As to conditions: primary human foreskin fibroblasts. The method, boiled down: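 Primary human foreskin fibroblasts, sub-confluent; […]; 10% TCA fix, 0.1% SRB stain, A560 total protein. Gain/loss fitted bidirectionally vs DMSO control.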

Read-out in experiment [10]: Macrophage colony-stimulating factor (MCSF), CSF1 (gene 1435)
Kind of experiment: BSK_hDFCGF_MCSF: BioMAP Diversity Plus: hDFCGF Assay for Macrophage colony-stimulating factor (MCSF) Biomarker Activity (AID 2283060). As to conditions: primary human foreskin fibroblasts; actives raise or lower the signal. The method, boiled down:
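Human foreskin primary fibroblasts were treated with test chemical for 24 h, and M-CSF was then measured by ELISA. Data were fitted bidirectionally against DMSO as the negative control and activity baseline.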

The nature of experiment [11]: BSK_hDFCGF_SRB: Viability Assessment in the BioMAP Diversity Plus: hDFCGF Assay (AID 2283061).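 Also: cells exposed to compound for 24 h before the read.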 As to conditions: primary human foreskin fibroblasts. In outline:
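Human foreskin primary fibroblasts were treated with compound and assessed 24 h after dosing. Total protein was measured by sulforhodamine B staining (0.1% SRB after 10% TCA fixation, 560 nm read) as a cytotoxicity marker, with bidirectional fitting against DMSO baseline.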

Read-out in experiment [12]: TIMP metallopeptidase inhibitor 1 (TIMP1), TIMP1 (gene 7076)
Kind of experiment: BSK_hDFCGF_TIMP1: BioMAP Diversity Plus: hDFCGF Assay for TIMP metallopeptidase inhibitor 1 (TIMP1) Biomarker Activity (AID 2283062). As to conditions: primary human foreskin fibroblasts; actives raise or lower the signal. In outline:
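Primary human foreskin fibroblasts in the hDFCGF system were dosed with compound for 24 h, then TIMP-1 was measured by ELISA. Activity was fitted bidirectionally relative to DMSO control; parallel SRB staining assessed cytotoxicity.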

Read-out in experiment [13]: Monokine induced gamma interferon (MIG), CXCL9 (gene 4283)
Kind of experiment: BSK_hDFCGF_MIG: BioMAP Diversity Plus: hDFCGF Assay for Monokine induced gamma interferon (MIG) Biomarker Activity (AID 2283063). As to conditions: primary human foreskin fibroblasts; actives raise or lower the signal. The method, boiled down:
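ELISA read-out of MIG from primary human dermal fibroblasts 24 h post-dosing. Gain or loss of signal fitted bidirectionally, DMSO as baseline.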

Read-out in experiment [14]: Matrix Metallopeptidase 1 (MMP1), MMP1 (gene 4312)
Briefly: BSK_hDFCGF_MMP1: BioMAP Diversity Plus: hDFCGF Assay for Matrix Metallopeptidase 1 (MMP1) Biomarker Activity (AID 2283064). As to conditions: primary human foreskin fibroblasts; actives raise or lower the signal. In outline: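 MMP1 levels quantified by ELISA 24 h after dosing human dermal fibroblast cultures, with parallel SRB total-protein staining for overt cytotoxicity. Data fitted in both directions against DMSO baseline.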

Read-out in experiment [15]: Vascular cell adhesion molecule 1 (VCAM1), VCAM1 (gene 7412)
Kind of experiment: BSK_hDFCGF_VCAM1: BioMAP Diversity Plus: hDFCGF Assay for Vascular cell adhesion molecule 1 (VCAM1) Biomarker Activity (AID 2283065).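 As to AC50: VCAM-1 protein level quantified by ELISA after 24 h chemical exposure.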 As to conditions: primary human foreskin fibroblasts; actives raise or lower the signal. In outline:
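Primary human foreskin fibroblasts (hDFCGF system) were dosed with chemical and VCAM-1 was measured by ELISA 24 h later. Bidirectional curve fitting used DMSO as negative control and activity baseline.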

Read-out in experiment [16]: Plasminogen activator inhibitor-1 (PAI1), SERPINE1 (gene 5054)
Briefly: BSK_hDFCGF_PAI1: BioMAP Diversity Plus: hDFCGF Assay for Plasminogen activator inhibitor-1 (PAI1) Biomarker Activity (AID 2283066). As to conditions: primary human foreskin fibroblasts; actives raise or lower the signal. The method, boiled down: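 Fibroblasts from human foreskin were treated with test chemical. After 24 h, PAI-1 was measured by ELISA. Activity was fitted in both directions relative to DMSO.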

Read-out in experiment [17]: Intercellular Adhesion Molecule 1 (ICAM1), ICAM1 (gene 3383)
Briefly: BSK_KF3CT_ICAM1: BioMAP Diversity Plus: KF3CT Assay for Intercellular Adhesion Molecule 1 (ICAM1) Biomarker Activity (AID 2283067). As to conditions: primary human keratinocytes with fibroblasts; actives raise or lower the signal. In outline: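 Human keratinocyte plus foreskin fibroblast primary co-culture was exposed to chemical for 24 h. ICAM-1 was then quantified by ELISA, and the data were fit bidirectionally against DMSO as the negative control and baseline.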

Read-out in experiment [18]: Interferon-gamma inducible Protein 10 (IP10), CXCL10 (gene 3627)
Briefly: BSK_KF3CT_IP10: BioMAP Diversity Plus: KF3CT Assay for Interferon-gamma inducible Protein 10 (IP10) Biomarker Activity (AID 2283068). As to conditions: primary human keratinocytes with fibroblasts; actives raise or lower the signal. The method, boiled down:
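In a primary skin co-culture of keratinocytes and fibroblasts, IP-10 is quantified by ELISA at 24 h after dosing. SRB staining of parallel wells monitors overt toxicity. Curves are fitted both directions against DMSO.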

A short description of experiment [19]: BSK_KF3CT_SRB: Viability Assessment in the BioMAP Diversity Plus: KF3CT Assay (AID 2283069). As to conditions: primary human keratinocytes with fibroblasts. The method, boiled down: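 Cytotoxicity was gauged by SRB staining (0.1% SRB, 10% TCA fixation, 560 nm) of parallel cultures at 24 h. The cells were primary human skin keratinocytes co-cultured with fibroblasts, and activity was fitted in both directions against DMSO.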

Read-out in experiment [20]: Interleukin-1 alpha (IL1a), IL1A (gene 3552)
Kind of experiment: BSK_KF3CT_IL1a: BioMAP Diversity Plus: KF3CT Assay for Interleukin-1 alpha (IL1a) Biomarker Activity (AID 2283070). As to conditions: primary human keratinocytes with fibroblasts; actives raise or lower the signal. The method, boiled down: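 IL-1a was detected by ELISA 24 h after chemical treatment of a co-culture of human skin keratinocytes and foreskin fibroblasts. Gain or loss of signal was fitted against the DMSO baseline.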

Several values for one entry are separate records, joined by “and”; a condition that tells them apart may be missing. Equal values may be shown once. Some compounds were tested as several samples or in several runs, with calls that do not always agree. Activity calls are given as the source filed them. The calls were made as follows: active = hit-call score of the fitted dose curve at least 0.9, where 1 is the maximum; inactive = score below 0.9.

Turning to `CCN(CC)c1ccccc1`, the outcome in [1], in [2], in experiment [3], in [4], in experiment [5] and in experiment [6] was inactive. Also, the result in experiment [7], in experiment [8], in [9], in [10], in experiment [11] and in experiment [12] was inactive. Moreover, the result in experiment [13], in [14], in experiment [15], in experiment [16], in experiment [17] and in experiment [18] was inactive. The outcome in experiment [19] and in experiment [20] was inactive.

In the case of `OCC(F)(F)OC(F)(F)C(F)(F)OC(F)(F)CO`, the result in [1], in experiment [2], in experiment [3], in [4], in experiment [5] and in [6] was inactive. Further, the result in [7], in experiment [8], in experiment [9], in experiment [10], in experiment [11] and in experiment [12] was inactive. Besides, the outcome in [13], in [14], in experiment [15], in [16], in experiment [17] and in experiment [18] was inactive. The result in experiment [19] and in experiment [20] was inactive.

Usually AC50 stands for the concentration at which the activity in the assay is half-maximal. Turning to `OCC(F)(F)OC(F)(F)C(F)(F)OC(F)(F)C(F)(F)OC(F)(F)CO`, the result in experiment [1], in [2], in experiment [4], in experiment [5], in [6] and in [7] was inactive. Further, the outcome in experiment [8], in [10], in experiment [11], in experiment [12], in experiment [16] and in experiment [17] was inactive. The outcome in experiment [18], in experiment [19] and in [20] was inactive. Moreover, the AC50 is 26.5 µM (active) and 24.2 µM (active) in [3]; 14.9 µM (active) in [6]; 4.15 µM (active) and 36.9 µM (active) in [9]; 14 µM (active) in experiment [10]; 5.95 µM (active) in experiment [11]; 16.8 µM (active) and 23.2 µM (active) in experiment [13]. Further, the AC50 in experiment [14] was 10.5 µM (active) and 8.39 µM (active); in [15] it was 13.4 µM (active) and 8.26 µM (active).

Take `CCOP(=S)(OCC)SCSc1ccc(Cl)cc1`: the result in [1], in [4], in [6], in experiment [7], in experiment [8] and in experiment [9] was inactive. The result in experiment [11], in experiment [12], in experiment [13], in experiment [14], in [16] and in experiment [17] was inactive. Moreover, the result in experiment [18] and in [19] was inactive. The AC50 in experiment [2] is 16.5 µM (active); in experiment [3], 8.28 µM (active); in experiment [5] it was 1.6 µM (active); in [10] it was 14.4 µM (active); in [15], 3.97 µM (active); in experiment [20], 3.12 µM (active).

Turning to `O=P1(N(CCCl)CCCl)NCCCO1` (configuration not stated), the result in experiment [1], in [2], in experiment [3], in [4], in [5] and in [6] was inactive. Also, the outcome in experiment [7], in experiment [8], in experiment [9], in [10], in experiment [11] and in [12] was inactive. Further, the result in experiment [13], in experiment [14], in experiment [15], in [16], in experiment [17] and in [18] was inactive. Moreover, the outcome in experiment [19] and in experiment [20] was inactive.

`O=C(O)C(F)(F)OC(F)(F)C(F)(F)OC(F)(F)C(=O)O`: the outcome in [1], in experiment [2], in [3], in experiment [4], in experiment [5] and in experiment [6] was inactive. For the same molecule, the result in [7], in experiment [8], in [9], in experiment [10], in experiment [11] and in experiment [13] was inactive. Further, the result in experiment [14], in [15], in [16], in experiment [17], in experiment [18] and in experiment [19] was inactive. Further, the result in experiment [20] was inactive.

The record behind these values is PubChem BioAssay (EPA / NIEHS).
